Test results from PubChem BioAssay (NCI).
This is part of a sample that, as a whole, favours compounds with a hit. Of some 83,000 tested, about 20% had one in any assay.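 The endpoint reported here, percent growth, reads 100 for growth as untreated, 0 for no net growth and -100 for all cells dead.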 Unmarked numbers belong to inactive results. The source made the active and inactive calls. Rule for the calls: active = growth percent below 10; inactive = the rest.

Test system: MALME-3M melanoma
Assay: NCI-60 one-dose screen, 48 h (100 = growth as untreated, 0 = no growth, -100 = all killed)
Details: 10 µM unless noted

Structure (SMILES) | growth
COc1cc(/C(C#N)=C/c2ccc3c(c2OC)OCO3)cc2c1OCO2 | 37.1%
CC12CCC3C4(C)COC(c5ccco5)OC4CCC3(C)C1CC(C1=CCOC1=O)O2 (stereo not drawn) | 98.5%
C=C1CCC2C3(C)COC(c4ccc(N(C)C)cc4)OC3CCC2(C)C1C/C=C1/C(=O)OCC1O (stereo not drawn) | 105%

Test system: MDA-MB-231 breast
Assay: as above
Details: 10 µM unless noted

Structure (SMILES) | growth
N#C/C(=C1C=C/C(=N/O)C(Cl)=C/1)c1ccc(Cl)cc1 | 61.4%
c1coc(CNc2ccnc(Nc3ccc(OCCN4CCCCC4)cc3)n2)c1 | 82.6%
C=C1CCC2C(C)(CO)C(O)CCC2(C)C1C/C=C1/C(=O)OCC1O/C=C/c1ccccc1 (stereo not drawn) | 95.6%
C=C(C)[C@@H]1CC[C@]2(C(=O)N3CCNCC3)CC[C@]3(C)[C@H](CC[C@@H]4[C@@]5(C)C/C(=C/c6ccncc6)C(=O)C(C)(C)[C@@H]5CC[C@]43C)[C@@H]12 | 116%
CCOC(=O)C1C(=O)C=C(c2ccc(OC)cc2)CC1c1sc(N(C)Cc2ccccc2)nc1Cl (stereo not drawn) | 68.3%
COc1cc(/C=C/C(=O)/C=C/c2cc(OC)c3c(c2)OCO3)cc2c1OCO2 | 80.2%
C[n+]1c(/C=C/c2c(O)ccc3ccccc23)ccc2ccccc21 | 24.8%
CCN(CC)CCC(CNc1c2ccc(Cl)cc2nc2ccc(OC)cc12)c1ccccc1 (stereo not drawn) | -46.1% (active)
C=C1CC2(OC1=O)C(=O)N(CCCN1C(=O)C3(CC(=C)C(=O)O3)c3ccccc31)c1ccccc12 (stereo not drawn) | -29.2% (active)
CN(CCCCCl)P(=O)(OCc1ccc([N+](=O)[O-])o1)C(F)(F)C[C@H](NC(=O)CNC(=O)c1ccc(N=[N+]=[N-])cc1)C(=O)NCCc1ccc(O)cc1 (stereo partly drawn) | 108%
